Measured values as given in the supplement of paper PMC10849652.
Of roughly 7,900 targets only a part is listed; those with a hit were picked by preference. About 0.6% of all pairs of compound and target were hits. Values without a mark were called inactive.

Tests used:
Experiment in all cases: log2 fold change, soluble protein after heating vs DMSO (PISA); higher = thermal stabilisation; K562 cells, 10 uM, 30 min; active = over 0.2 and 3.5 SD of the protein, either way, in both replicates (recomputed)
erlotinib = compound: C#Cc1cccc(Nc2ncnc3cc(OCCOC)c(OCCOC)cc23)c1 [erlotinib]
How it was run: (§1)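 Values are thermal stability changes relative to control samples and are taken from duplicates. They are stated as log2 fold changes. Before quantification by TMTpro 16plex LC-MS/MS with equalised channel sums, K562 cells at 2×10^6 cells/mL were treated with 10 μM compound for 30 min, heated in aliquots for 3 min across 48°C-58°C, pooled, extracted in PBS with 0.5% NP-40 at 4°C, and centrifuged at 21,000xg for 90 min to give the soluble supernatant.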

[1] = compound: C/C(=N\NC(=O)C1=CC(=CC=C1)S(=O)(=O)N2CCOCC2)/C3=C(C=CC(=C3)Cl)O
How it was run: as §1

[2] = compound: C1=CC(=C(C=C1Cl)C2=NC3=NC=CN=C3C(=N2)NC4=CC=NC=C4)F
How it was run: as §1

[3] = compound: C1=CC(=CC=C1C2=NC3=C(N2)C=C(C=C3)C(=O)N)OC4=CC=C(C=C4)Cl
How it was run: as §1

[4] = compound: C1=CC2=C(C=CC(=C2)/C=C\3/C(=O)NC(=NCC4=CC=CS4)S3)N=C1
How it was run: as §1

[5] = compound: C1=CC2=NC=CN=C2C=C1/C=C/3\C(=O)NC(=O)S3
How it was run: as §1

[6] = compound: C1=CC=C(C=C1)C2=NC(=C(N2)C3=CC=NC=C3)C4=CC(=C(C=C4)Cl)O
How it was run: as §1

[7] = compound: C1=CC=C2C(=C1)C3=NNC4=CC=CC(=C43)C2=O
How it was run: as §1

[8] = compound: C1CCN(C1)C(=O)NC2=CC=CC(=C2)NC3=NC=C(C(=N3)NCCC4=CN=CN4)Br
How it was run: as §1

[9] = compound: C1CN(CCC1(CC2=CC=C(C=C2)Cl)N)C3=NC=NC4=C3C=CN4
How it was run: as §1

Chain of UniProt O00748 (O00748 whole entry, looked up): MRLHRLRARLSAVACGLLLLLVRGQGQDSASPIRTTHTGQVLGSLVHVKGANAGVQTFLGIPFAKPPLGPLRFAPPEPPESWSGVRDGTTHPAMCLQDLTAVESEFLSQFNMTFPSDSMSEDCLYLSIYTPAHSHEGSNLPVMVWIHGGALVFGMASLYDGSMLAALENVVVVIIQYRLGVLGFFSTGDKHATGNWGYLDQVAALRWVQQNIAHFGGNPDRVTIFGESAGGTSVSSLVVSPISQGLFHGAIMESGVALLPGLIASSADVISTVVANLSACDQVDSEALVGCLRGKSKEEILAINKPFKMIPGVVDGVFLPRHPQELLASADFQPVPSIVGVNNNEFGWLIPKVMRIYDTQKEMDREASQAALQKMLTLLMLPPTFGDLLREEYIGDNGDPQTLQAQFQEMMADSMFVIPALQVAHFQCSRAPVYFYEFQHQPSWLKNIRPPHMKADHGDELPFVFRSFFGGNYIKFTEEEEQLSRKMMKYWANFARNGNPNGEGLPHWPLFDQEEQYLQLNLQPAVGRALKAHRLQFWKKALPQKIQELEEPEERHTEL
Chain of UniProt Q14677 (Q14677 whole entry, looked up): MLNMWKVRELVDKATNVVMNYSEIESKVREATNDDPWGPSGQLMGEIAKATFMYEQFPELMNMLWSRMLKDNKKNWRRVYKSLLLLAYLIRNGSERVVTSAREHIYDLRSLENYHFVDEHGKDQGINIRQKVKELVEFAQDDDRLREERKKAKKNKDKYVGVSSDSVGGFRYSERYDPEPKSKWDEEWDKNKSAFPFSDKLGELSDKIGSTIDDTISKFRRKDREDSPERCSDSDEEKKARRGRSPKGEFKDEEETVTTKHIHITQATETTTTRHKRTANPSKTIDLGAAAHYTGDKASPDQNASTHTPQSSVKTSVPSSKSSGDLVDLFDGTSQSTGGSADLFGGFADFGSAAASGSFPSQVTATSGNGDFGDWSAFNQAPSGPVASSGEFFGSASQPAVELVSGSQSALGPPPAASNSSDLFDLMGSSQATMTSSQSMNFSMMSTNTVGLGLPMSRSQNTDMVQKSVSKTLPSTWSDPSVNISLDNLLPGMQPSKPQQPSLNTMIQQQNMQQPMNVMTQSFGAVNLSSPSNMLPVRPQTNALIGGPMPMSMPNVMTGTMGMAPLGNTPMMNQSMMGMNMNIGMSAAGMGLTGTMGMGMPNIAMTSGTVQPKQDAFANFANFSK
Chain of UniProt P48729 (P48729 whole entry, looked up): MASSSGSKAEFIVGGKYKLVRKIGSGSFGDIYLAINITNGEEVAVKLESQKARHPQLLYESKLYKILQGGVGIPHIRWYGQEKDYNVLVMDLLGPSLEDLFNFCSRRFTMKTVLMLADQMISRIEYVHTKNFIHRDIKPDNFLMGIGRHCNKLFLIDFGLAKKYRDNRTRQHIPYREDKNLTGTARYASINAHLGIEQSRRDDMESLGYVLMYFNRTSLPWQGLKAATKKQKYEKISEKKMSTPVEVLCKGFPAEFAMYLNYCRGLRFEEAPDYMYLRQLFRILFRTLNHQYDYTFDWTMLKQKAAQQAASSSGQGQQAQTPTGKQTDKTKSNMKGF
Chain of UniProt Q96JM3 (Q96JM3 whole entry, looked up): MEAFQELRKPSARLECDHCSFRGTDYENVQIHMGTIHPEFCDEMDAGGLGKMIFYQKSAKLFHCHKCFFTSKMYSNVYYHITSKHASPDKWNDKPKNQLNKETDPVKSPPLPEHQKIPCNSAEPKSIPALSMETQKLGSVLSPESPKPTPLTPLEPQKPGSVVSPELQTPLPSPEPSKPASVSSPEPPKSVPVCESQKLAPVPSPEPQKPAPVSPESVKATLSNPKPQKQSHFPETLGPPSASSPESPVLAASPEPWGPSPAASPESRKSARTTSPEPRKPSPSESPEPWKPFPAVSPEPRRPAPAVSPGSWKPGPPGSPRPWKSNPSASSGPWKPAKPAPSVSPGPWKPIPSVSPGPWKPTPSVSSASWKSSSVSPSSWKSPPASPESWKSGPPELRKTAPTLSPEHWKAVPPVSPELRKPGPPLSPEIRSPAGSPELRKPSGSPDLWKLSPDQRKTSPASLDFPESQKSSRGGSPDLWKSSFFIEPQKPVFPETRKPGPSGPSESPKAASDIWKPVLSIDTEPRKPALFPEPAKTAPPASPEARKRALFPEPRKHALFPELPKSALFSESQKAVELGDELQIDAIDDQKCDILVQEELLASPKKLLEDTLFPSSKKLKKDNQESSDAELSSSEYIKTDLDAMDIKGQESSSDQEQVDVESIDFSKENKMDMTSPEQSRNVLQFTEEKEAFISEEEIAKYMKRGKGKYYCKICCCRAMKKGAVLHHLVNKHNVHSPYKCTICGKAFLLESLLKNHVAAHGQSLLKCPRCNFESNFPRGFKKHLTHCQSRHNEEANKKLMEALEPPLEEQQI
Chain of UniProt P14854 (P14854 whole entry, looked up): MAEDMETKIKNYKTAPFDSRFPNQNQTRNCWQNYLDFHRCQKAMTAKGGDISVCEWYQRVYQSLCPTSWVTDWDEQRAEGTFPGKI
Chain of UniProt O75956 (O75956 whole entry, looked up): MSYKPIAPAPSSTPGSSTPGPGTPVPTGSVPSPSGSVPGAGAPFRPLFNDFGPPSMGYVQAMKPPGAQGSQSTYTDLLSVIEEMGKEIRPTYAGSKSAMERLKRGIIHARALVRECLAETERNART
Chain of UniProt Q7KZN9 (Q7KZN9 whole entry, looked up): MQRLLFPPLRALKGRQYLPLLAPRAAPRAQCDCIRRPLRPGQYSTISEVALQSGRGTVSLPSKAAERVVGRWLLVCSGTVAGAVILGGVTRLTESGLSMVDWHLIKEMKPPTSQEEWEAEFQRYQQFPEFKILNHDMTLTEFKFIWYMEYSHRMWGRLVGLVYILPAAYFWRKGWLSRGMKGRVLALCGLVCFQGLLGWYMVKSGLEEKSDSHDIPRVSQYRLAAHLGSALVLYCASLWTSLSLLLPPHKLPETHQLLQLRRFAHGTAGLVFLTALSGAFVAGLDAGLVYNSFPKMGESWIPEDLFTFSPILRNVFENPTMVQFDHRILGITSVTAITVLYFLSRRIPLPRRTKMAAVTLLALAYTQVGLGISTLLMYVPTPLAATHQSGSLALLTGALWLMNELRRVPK
Chain of UniProt Q9H444 (Q9H444 whole entry, looked up): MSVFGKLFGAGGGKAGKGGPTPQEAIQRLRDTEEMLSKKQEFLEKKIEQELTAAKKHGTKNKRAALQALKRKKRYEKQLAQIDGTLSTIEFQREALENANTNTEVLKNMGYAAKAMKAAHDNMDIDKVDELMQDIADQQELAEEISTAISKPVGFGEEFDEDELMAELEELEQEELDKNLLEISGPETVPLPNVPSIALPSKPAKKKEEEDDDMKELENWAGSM
Chain of UniProt Q6P5X5 (Q6P5X5 whole entry, looked up): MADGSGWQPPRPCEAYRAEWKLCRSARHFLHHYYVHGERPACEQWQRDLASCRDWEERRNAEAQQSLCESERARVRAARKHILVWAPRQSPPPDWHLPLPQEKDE
Chain of UniProt P41240 (P41240 whole entry, looked up): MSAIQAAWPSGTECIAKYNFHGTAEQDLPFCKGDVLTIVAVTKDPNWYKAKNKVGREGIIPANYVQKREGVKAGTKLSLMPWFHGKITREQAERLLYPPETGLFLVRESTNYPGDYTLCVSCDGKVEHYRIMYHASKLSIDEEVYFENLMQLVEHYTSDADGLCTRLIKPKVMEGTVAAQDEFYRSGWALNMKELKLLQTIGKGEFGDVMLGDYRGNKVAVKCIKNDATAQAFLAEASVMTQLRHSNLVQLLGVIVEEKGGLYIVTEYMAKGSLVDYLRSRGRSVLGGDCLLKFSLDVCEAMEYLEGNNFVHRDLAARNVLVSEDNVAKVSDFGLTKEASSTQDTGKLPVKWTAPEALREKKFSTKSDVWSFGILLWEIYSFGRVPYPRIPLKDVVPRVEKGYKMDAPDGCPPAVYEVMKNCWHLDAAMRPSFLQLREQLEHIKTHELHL
Chain of UniProt P46527 (P46527 whole entry, looked up): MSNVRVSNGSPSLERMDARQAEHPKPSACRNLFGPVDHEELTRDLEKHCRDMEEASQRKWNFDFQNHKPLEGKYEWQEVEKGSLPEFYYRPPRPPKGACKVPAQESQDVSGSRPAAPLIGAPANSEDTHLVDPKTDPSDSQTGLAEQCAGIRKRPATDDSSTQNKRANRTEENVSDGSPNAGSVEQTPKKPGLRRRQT
Chain of UniProt Q6UUV9 (Q6UUV9 whole entry, looked up): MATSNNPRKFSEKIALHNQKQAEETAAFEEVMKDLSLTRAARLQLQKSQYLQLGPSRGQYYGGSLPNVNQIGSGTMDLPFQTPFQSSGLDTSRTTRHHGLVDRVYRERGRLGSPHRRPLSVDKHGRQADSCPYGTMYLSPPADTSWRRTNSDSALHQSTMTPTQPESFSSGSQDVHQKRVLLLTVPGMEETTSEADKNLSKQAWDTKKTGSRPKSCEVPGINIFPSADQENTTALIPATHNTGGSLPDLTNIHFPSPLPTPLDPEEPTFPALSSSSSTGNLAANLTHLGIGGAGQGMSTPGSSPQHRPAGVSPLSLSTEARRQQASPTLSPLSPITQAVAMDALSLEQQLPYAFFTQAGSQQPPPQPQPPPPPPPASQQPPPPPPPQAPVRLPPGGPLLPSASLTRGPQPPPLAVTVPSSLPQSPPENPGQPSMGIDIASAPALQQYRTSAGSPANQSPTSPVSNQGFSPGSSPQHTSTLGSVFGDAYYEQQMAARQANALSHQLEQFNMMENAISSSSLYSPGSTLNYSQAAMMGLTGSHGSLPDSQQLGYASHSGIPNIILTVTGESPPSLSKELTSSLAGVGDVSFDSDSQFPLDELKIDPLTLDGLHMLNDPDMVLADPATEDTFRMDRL
Chain of UniProt Q9P031 (Q9P031 whole entry, looked up): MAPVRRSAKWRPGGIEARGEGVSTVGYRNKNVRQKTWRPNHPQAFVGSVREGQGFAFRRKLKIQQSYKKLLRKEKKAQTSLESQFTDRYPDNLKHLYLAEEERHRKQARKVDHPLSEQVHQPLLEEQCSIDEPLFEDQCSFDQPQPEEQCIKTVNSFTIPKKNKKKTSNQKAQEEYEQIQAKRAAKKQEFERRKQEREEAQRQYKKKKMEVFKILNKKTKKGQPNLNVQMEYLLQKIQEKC
Chain of UniProt Q9NRR8 (Q9NRR8 whole entry, looked up): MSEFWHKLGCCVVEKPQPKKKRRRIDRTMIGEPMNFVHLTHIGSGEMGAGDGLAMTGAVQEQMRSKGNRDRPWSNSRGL

| Target | log2 fold change (erlotinib) | log2 fold change [1] | log2 fold change [2] | log2 fold change [3] | log2 fold change [4] | log2 fold change [5] | log2 fold change [6] | log2 fold change [7] | log2 fold change [8] | log2 fold change [9] |
| --- | --- | --- | --- | --- | --- | --- | --- | --- | --- | --- |
| CPT2 (UniProt P23786) | -0.096 | -0.087 | 0.068 | 0.636 | 0.07 | 0.076 | 0.163 | 0.066 | 0.004 | 0.23 |
| CRTC1 isoform 2 (UniProt Q6UUV9) | 0.007 | 0.07 | -0.228 | 0.068 | 0.185 | -0.052 | -0.229 | -0.051 | -0.053 | 0.021 |
| CES2 isoform 4 (UniProt O00748) | -0.05 | -0.16 | -0.264 | -0.008 | -0.06 | -0.011 | 0.139 | 0.083 | 0.061 | -0.087 |
| CDKN1B (UniProt P46527) | -0.076 | 0.027 | -0.133 | 0.064 | -0.217 | -0.049 | -0.1 | -0.01 | – | – |
| CDK2AP2 (UniProt O75956) | -0.142 | -0.007 | 0.037 | 0.043 | 0.063 | 0.103 | 0.007 | 0 | – | – |
| CHAMP1 (UniProt Q96JM3) | 0.083 | 0.004 | 0.075 | 0.03 | 0.023 | 0.014 | -0.01 | -0.06 | 0.004 | 0.064 |
| CSTF2 (UniProt P33240) | 0.032 | -0.002 | -0.011 | 0.017 | 0.017 | 0.051 | -0.076 | 0.023 | 0.033 | -0.061 |
| COX15 (UniProt Q7KZN9) | -0.01 | -0.008 | 0.067 | -0.008 | 0.03 | 0.145 | -0.009 | -0.019 | 0.01 | 0.057 |
| C22orf39 (UniProt Q6P5X5) | -0.256 | -0.02 | -0.018 | 0.02 | -0.014 | 0.051 | -0.023 | -0.004 | 0.037 | 0.02 |
| C19orf53 (UniProt Q9UNZ5) | -0.161 | -0.216 | -0.52 | 0.079 | -0.129 | -0.011 | -0.024 | -0.028 | 0.053 | -0.176 |
| CDK8 (UniProt P49336) | -0.098 | -0.094 | -0.161 | 0.028 | -0.023 | 0.102 | -0.087 | 0.287 | -0.044 | 0.034 |
| CELF2 isoform 3 (UniProt O95319) | -0.042 | -0.044 | 0 | 0.045 | 0.004 | 0.047 | 0.021 | 0.064 | -0.022 | 0.086 |
| CPSF1 (UniProt Q10570) | -0.004 | -0.057 | -0.108 | 0.039 | -0.012 | 0.02 | -0.062 | -0.045 | 0.041 | -0.037 |
| CDC42SE1 (UniProt Q9NRR8) | 0.078 | 0.041 | -0.005 | 0.014 | 0.021 | 0 | -0.009 | -0.207 | 0.023 | -0.012 |
| CCNT1 (UniProt O60563) | -0.026 | 0.036 | -0.141 | 0.047 | -0.041 | -0.05 | -0.129 | -0.084 | -0.014 | -0.059 |
| CCDC82 (UniProt Q8N4S0) | -0.08 | 0.035 | 0.011 | -0.026 | -0.01 | 0.046 | -0.022 | -0.092 | -0.004 | 0.022 |
| CHKA (UniProt P35790) | 0.012 | -0.008 | 0.036 | -0.018 | 0.001 | -0.119 | 0.069 | -0.188 | 0.005 | -0.021 |
| CSNK1A1 (UniProt P48729) | 0.073 | 0.002 | -0.028 | -0.002 | -0.008 | 0.018 | -0.029 | -0.088 | 0.001 | -0.064 |
| CHEK1 (UniProt O14757) | 0.03 | 0.047 | 0.029 | 0.012 | 0.246 | 0 | -0.026 | -0.099 | -0.303 (active) | -0.089 |
| CLTB (UniProt P09497) | 0.106 | -0.042 | 0.038 | -0.05 | -0.02 | 0.039 | 0.069 | 0.028 | 0.008 | 0.023 |
| CHMP4B (UniProt Q9H444) | 0.018 | -0.006 | 0.024 | 0.013 | -0.014 | 0.057 | 0.043 | -0.001 | 0.083 | 0.035 |
| CLINT1 isoform 3 (UniProt Q14677) | 0.016 | -0.134 | -0.097 | -0.036 | 0.026 | 0.05 | -0.03 | -0.042 | -0.044 | 0.042 |
| CCDC59 (UniProt Q9P031) | -0.118 | -0.127 | -0.192 | 0.071 | -0.136 | -0.014 | -0.091 | 0.069 | 0.054 | -0.027 |
| CNOT7 (UniProt Q9UIV1) | 0.025 | -0.002 | -0.059 | 0.018 | 0.194 | -0.044 | 0.128 | 0.048 | -0.003 | 0.016 |
| CSK (UniProt P41240) | 0.023 | 0.031 | -0.038 | 0.005 | 0.056 | -0.022 | 0.024 | -0.02 | -0.034 | -0.05 |
| CD151 (UniProt P48509) | -0.035 | 0.029 | 0.045 | 0.103 | -0.021 | 0.069 | 0.021 | -0.125 | -0.021 | 0.113 |
| COX6B1 (UniProt P14854) | 0.027 | 0.011 | 0.247 | -0.045 | 0.118 | 0.048 | 0 | -0.037 | -0.003 | -0.019 |
| CPQ (UniProt Q9Y646) | 0.013 | 0.002 | 0.051 | 0 | 0.05 | 0.004 | 0.07 | 0 | -0.027 | 0.125 |
| CSE1L (UniProt P55060) | -0.005 | 0.056 | 0.064 | -0.033 | 0 | 0.052 | 0.012 | -0.044 | 0.028 | -0.04 |
| CDC123 (UniProt O75794) | -0.039 | 0.038 | 0.011 | 0.036 | -0.021 | 0.032 | 0.048 | -0.001 | -0.001 | 0.023 |
